Source: the supplement of paper PMC9492666
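Also: breast cancer cell viability read out with the CCK-8 kit after co-treatment of each compound with the ferroptosis inducer RSL3.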

Each compound was assayed on HCC1937 (assay: relative cell viability, compound + RSL3, vs DMSO (fraction of DMSO control); higher = less growth inhibition). Conditions: 72 h.
`CCc1ccc(CCOc2ccc(CC3SC(=O)NC3=O)cc2)nc1` (centres undefined) [Pioglitazone] + COC(=O)c1ccc([C@H]2c3[nH]c4ccccc4c3C[C@H](C(=O)OC)N2C(=O)CCl)cc1 [RSL3] was tested, and the relative cell viability was 0.919.
Compound `CCCC[S+]([O-])c1sc2nc(-c3cccs3)cc(-c3ccccc3)c2c1N` (centres undefined) + COC(=O)c1ccc([C@H]2c3[nH]c4ccccc4c3C[C@H](C(=O)OC)N2C(=O)CCl)cc1 [RSL3] has a relative cell viability of 0.748.
Compound `O=C1/C(=C/c2cccs2)CC/C1=C\c1cccs1` + COC(=O)c1ccc([C@H]2c3[nH]c4ccccc4c3C[C@H](C(=O)OC)N2C(=O)CCl)cc1 [RSL3] has a relative cell viability of 0.357.
Compound `COc1ccc2c(c1)CCC1C2CCC2(C)C(NCCCCCCN3C(=O)C=CC3=O)CCC12` (centres undefined) + COC(=O)c1ccc([C@H]2c3[nH]c4ccccc4c3C[C@H](C(=O)OC)N2C(=O)CCl)cc1 [RSL3] has a relative cell viability of 0.243.
`COc1ccc2c(c1)c(CC(=O)O)c(C)n2C(=O)c1ccc(Cl)cc1` [Indometacin] + COC(=O)c1ccc([C@H]2c3[nH]c4ccccc4c3C[C@H](C(=O)OC)N2C(=O)CCl)cc1 [RSL3] gave a relative cell viability of 1.01.

The compounds below were run on MDA-MB-231 in the same assay as above. Conditions: 72 h.
`O=C(Nc1ccc(C(O)(C(F)(F)F)C(F)(F)F)cc1)c1ccc(C(F)(F)F)cc1` + COC(=O)c1ccc([C@H]2c3[nH]c4ccccc4c3C[C@H](C(=O)OC)N2C(=O)CCl)cc1 [RSL3] showed a relative cell viability of 0.255.
In the case of `O=C(O)c1cccnc1Nc1cccc(C(F)(F)F)c1` [Niflumic acid] + COC(=O)c1ccc([C@H]2c3[nH]c4ccccc4c3C[C@H](C(=O)OC)N2C(=O)CCl)cc1 [RSL3], the relative cell viability was 0.53.
`O=C(O)CC[C@H](O)C(=O)O` [L-2-Hydroxyglutaric acid disodium] + COC(=O)c1ccc([C@H]2c3[nH]c4ccccc4c3C[C@H](C(=O)OC)N2C(=O)CCl)cc1 [RSL3] showed a relative cell viability of 0.76.
In the case of `C[C@]12C=CC(=O)N[C@@H]1CC[C@@H]1[C@@H]2CC[C@]2(C)[C@@H](C(=O)Nc3cc(C(F)(F)F)ccc3C(F)(F)F)CC[C@@H]12` [Dutasteride] + COC(=O)c1ccc([C@H]2c3[nH]c4ccccc4c3C[C@H](C(=O)OC)N2C(=O)CCl)cc1 [RSL3], the relative cell viability was 0.427.
`C=CC[S+]([O-])C[C@H](N)C(=O)O` (some centres undefined) [Alliin] + COC(=O)c1ccc([C@H]2c3[nH]c4ccccc4c3C[C@H](C(=O)OC)N2C(=O)CCl)cc1 [RSL3] was tested, and the relative cell viability was 0.704.
In the case of `COc1ccc(-c2coc3cc(O)cc(O)c3c2=O)cc1` [Biochanin A] + COC(=O)c1ccc([C@H]2c3[nH]c4ccccc4c3C[C@H](C(=O)OC)N2C(=O)CCl)cc1 [RSL3], the relative cell viability was 0.438.
Compound `NC(N)=NN=Cc1cccc(Cl)c1Cl` [Raphin1] + COC(=O)c1ccc([C@H]2c3[nH]c4ccccc4c3C[C@H](C(=O)OC)N2C(=O)CCl)cc1 [RSL3] has a relative cell viability of 0.626.
Compound `COC(=O)c1sccc1S(=O)(=O)Nc1ccc(Nc2ccccc2)cc1OC` + COC(=O)c1ccc([C@H]2c3[nH]c4ccccc4c3C[C@H](C(=O)OC)N2C(=O)CCl)cc1 [RSL3] has a relative cell viability of 0.542.
`O=C(c1ccc(-c2nc3ccc(F)cc3o2)cc1)N1CCN(C(=O)C2(O)CC2)CC1` + COC(=O)c1ccc([C@H]2c3[nH]c4ccccc4c3C[C@H](C(=O)OC)N2C(=O)CCl)cc1 [RSL3] showed a relative cell viability of 0.683.
With `CC(C)c1nc(N(C)S(C)(=O)=O)nc(-c2ccc(F)cc2)c1/C=C/[C@@H](O)C[C@@H](O)CC(=O)O` [Rosuvastatin] + COC(=O)c1ccc([C@H]2c3[nH]c4ccccc4c3C[C@H](C(=O)OC)N2C(=O)CCl)cc1 [RSL3] the relative cell viability was 0.527.
`CCCCCCCCCCC#CC#CCCCCCCCCC(=O)O` [10,12-Tricosadiynoic acid] + COC(=O)c1ccc([C@H]2c3[nH]c4ccccc4c3C[C@H](C(=O)OC)N2C(=O)CCl)cc1 [RSL3] showed a relative cell viability of 0.634.
Work on `CCc1c(-c2ccccc2)c(-c2ccccc2)nn1-c1ccccc1-c1cccc(OCC(=O)O)c1` + COC(=O)c1ccc([C@H]2c3[nH]c4ccccc4c3C[C@H](C(=O)OC)N2C(=O)CCl)cc1 [RSL3] yielded a relative cell viability of 0.741.
Work on `COc1ccc2[nH]cc(CCNC(C)=O)c2c1` [Melatonine] + COC(=O)c1ccc([C@H]2c3[nH]c4ccccc4c3C[C@H](C(=O)OC)N2C(=O)CCl)cc1 [RSL3] yielded a relative cell viability of 0.465.
In the case of `C=CCc1ccc(O)c(-c2cc(CC=C)ccc2O)c1` [Magnolol] + COC(=O)c1ccc([C@H]2c3[nH]c4ccccc4c3C[C@H](C(=O)OC)N2C(=O)CCl)cc1 [RSL3], the relative cell viability was 0.668.
